# In PubChem BioAssay (NCATS):
# Results filed as inconclusive are left out. Where a call stands in place of a potency, no number is given. Activity calls are given as the source filed them. Unless noted, calls come from the whole dose curve; as a rule, active = well fitted curve in the direction sought with a large enough effect; inconclusive = small, poorly fitted or top-dose-only effect, or another doubt; inactive = no such curve, though single readings can be large; an effect the other way counts as inactive or inconclusive.
# Legend:
# [1] = S16 Schwann cell PMP22 intronic element beta-lactamase assay (AID 624044; calls by dose curve; note: nearly all actives have a fitted effect of over 15% in size); settings: S16 rat Schwann cells, PMP22 element beta-lactamase FRET, 24 h; ratio activity, negative = inhibition: at 38.3 µM (top of the series) unless noted
# Summary of the method: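 Beta-lactamase reporter under a PMP22 intronic regulatory element in stable S16 rat Schwann cells; 24 h compound exposure. 460 nm blue signal normalized between DMSO (0%) and potassium clavulanate, with 535 nm FRET tracking viability; curves classed by r2 and response.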
# CP191 = assay: qHTS profiling for inhibitors of Plasmodium falciparum proliferation (AID 504749); note: nearly all actives have a fitted effect of over 60% in size; note: potency is the fitted concentration of half-maximal effect; settings: P. falciparum in erythrocytes, SYBR Green DNA, 72 h; series mostly up to 28.7 µM
# Summary of the method: (§1)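 Each compound contacts P. falciparum-infected red blood cells for 72 h at 37 C; lysis buffer (Tris, EDTA, saponin, Triton X, SYBR Green I) is added and fluorescence measured next morning; values normalized to controls.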
# CP194 = assay: as above; settings: P. falciparum in erythrocytes, SYBR Green DNA, 72 h; series mostly up to 28.7 µM
# Summary of the method: as §1
# CP201 = assay: as above; settings: P. falciparum in erythrocytes, SYBR Green DNA, 72 h; series mostly up to 28.7 µM
# Summary of the method: as §1
# CP203 = assay: as above; settings: P. falciparum in erythrocytes, SYBR Green DNA, 72 h; series mostly up to 28.7 µM
# Summary of the method: as §1
# CP247 = assay: as above; settings: P. falciparum in erythrocytes, SYBR Green DNA, 72 h; series mostly up to 28.7 µM
# Summary of the method: as §1
# CP266 = assay: as above; settings: P. falciparum in erythrocytes, SYBR Green DNA, 72 h; series mostly up to 12.8 µM
# Summary of the method: as §1
# CP291 = assay: as above; settings: P. falciparum in erythrocytes, SYBR Green DNA, 72 h; series mostly up to 28.7 µM
# Summary of the method: as §1
# CP297 = assay: as above; settings: P. falciparum in erythrocytes, SYBR Green DNA, 72 h; series mostly up to 28.7 µM
# Summary of the method: as §1
# CP305 = assay: as above; settings: P. falciparum in erythrocytes, SYBR Green DNA, 72 h; series mostly up to 28.7 µM
# Summary of the method: as §1
# CP329 = assay: as above; settings: P. falciparum in erythrocytes, SYBR Green DNA, 72 h; series mostly up to 28.7 µM
# Summary of the method: as §1
# DIV30 = assay: as above; settings: P. falciparum in erythrocytes, SYBR Green DNA, 72 h; series mostly up to 28.7 µM
# Summary of the method: as §1
# Dd2 = assay: as above; settings: P. falciparum in erythrocytes, SYBR Green DNA, 72 h; series mostly up to 28.7 µM
# Summary of the method: as §1
# GB4 = assay: as above; settings: P. falciparum in erythrocytes, SYBR Green DNA, 72 h; series mostly up to 28.7 µM
# Summary of the method: as §1
# TAB113 = assay: as above; settings: P. falciparum in erythrocytes, SYBR Green DNA, 72 h; series mostly up to 28.7 µM
# Summary of the method: as §1
# TAB165 = assay: as above; settings: P. falciparum in erythrocytes, SYBR Green DNA, 72 h; series mostly up to 28.7 µM
# Summary of the method: as §1
# AS120 = assay: as above; settings: P. falciparum in erythrocytes, SYBR Green DNA, 72 h; series mostly up to 28.7 µM
# Summary of the method: as §1
# P93_24 = assay: as above; settings: P. falciparum in erythrocytes, SYBR Green DNA, 72 h; series mostly up to 28.7 µM
# Summary of the method: as §1
# P94_40 = assay: as above; settings: P. falciparum in erythrocytes, SYBR Green DNA, 72 h; series mostly up to 28.7 µM
# Summary of the method: as §1
# [2] = Confirmation and Secondary Assay for Modulators of Hemoglobin Beta Chain Splicing at IVS2 654 locus (AID 910);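 note: HeLa cells stably carrying EGFP split by mutant beta-globin IVS2-654 intron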
# Summary of the method: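 HeLa cells stably expressing EGFP interrupted by β-globin IVS2-654 intron, seeded overnight in Opti-MEM/2% FCS, then treated 2 days at 37 °C. Restored splicing read as total peak GFP intensity per well by laser scanning cytometry (488 nm excitation, 500–520 nm emission); 500 nM antisense PNA as control.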
Structure (SMILES),Potency [1],Potency (CP191),Potency (CP194),Potency (CP201),Potency (CP203),Potency (CP247),Potency (CP266),Potency (CP291),Potency (CP297),Potency (CP305),Potency (CP329),Potency (DIV30),Potency (Dd2),Potency (GB4),Potency (TAB113),Potency (TAB165),Potency (AS120),Potency (P93_24),Potency (P94_40),Potency [2]
CC[C@@H]1[C@@H]2C[C@H]3[C@H]4N(C)c5ccccc5[C@@]45C[C@@H]([C@@H]2[C@@H]5O)N3[C@H]1O,inactive,inactive,inactive,inactive,inactive,inactive,inactive,inactive,inactive,inactive,inactive,inactive,inactive,inactive,inactive,inactive,,,,
CNC[C@H](O)c1ccc(O)cc1,inactive,inactive,inactive,inactive,inactive,inactive,inactive,inactive,inactive,inactive,inactive,inactive,inactive,inactive,inactive,inactive,inactive,inactive,inactive,
C[C@H](NC(C)(C)C)C(=O)c1cccc(Cl)c1,inactive,inactive,inactive,inactive,inactive,,inactive,inactive,inactive,inactive,inactive,inactive,,inactive,inactive,inactive,inactive,inactive,inactive,
C[C@@]12CC[C@H]3[C@@H](CC[C@@H]4C[C@H]5S[C@H]5C[C@]43C)[C@H]1CC[C@H]2O,inactive,inactive,inactive,inactive,inactive,inactive,inactive,inactive,inactive,inactive,inactive,inactive,inactive,inactive,inactive,inactive,inactive,inactive,inactive,
CC(C)N(CC[C@@](C(N)=O)(c1ccccc1)c1ccccn1)C(C)C,inactive,inactive,inactive,inactive,inactive,inactive,inactive,inactive,inactive,inactive,inactive,inactive,inactive,,inactive,inactive,inactive,inactive,inactive,
CCN[C@]1(c2cccs2)CCCCC1=O,inactive,inactive,inactive,inactive,inactive,inactive,inactive,inactive,inactive,inactive,inactive,inactive,inactive,,inactive,inactive,inactive,inactive,,
CC(=O)OCC(=O)[C@@H]1CC[C@H]2[C@H]3CC[C@H]4C[C@@H](O)CC[C@]4(C)[C@@H]3C(=O)C[C@@]12C,inactive,inactive,inactive,inactive,inactive,inactive,inactive,inactive,inactive,inactive,inactive,inactive,inactive,inactive,inactive,inactive,inactive,inactive,inactive,
C#CCN(C)[C@@H](C)Cc1ccccc1,inactive,inactive,inactive,inactive,inactive,inactive,inactive,inactive,inactive,inactive,inactive,inactive,inactive,inactive,inactive,inactive,inactive,inactive,inactive,
CC[C@]1(c2cccc(O)c2)CCCCN(C)C1,inactive,inactive,,inactive,,inactive,inactive,,,,,,3.16 µM (active),4.55 µM (active),inactive,,,inactive,,
NCC[C@H](O)C(=O)N[C@H]1C[C@@H](N)[C@@H](O[C@H]2O[C@@H](CN)[C@@H](O)[C@@H](O)[C@@H]2N)[C@@H](O[C@H]2O[C@@H](CO)[C@@H](O)[C@@H]2O)[C@@H]1O,inactive,inactive,inactive,inactive,inactive,inactive,inactive,inactive,inactive,inactive,inactive,inactive,inactive,inactive,,inactive,inactive,inactive,inactive,
COc1ccc2c(c1OC)CN1CCc3cc4c(cc3[C@H]1C2)OCO4,inactive,,,,,,,,1.81 µM (active),2.28 µM (active),1.61 µM (active),2.56 µM (active),,2.03 µM (active),3.16 µM (active),,,2.51 µM (active),2.51 µM (active),
C[C@@H]1O[C@H](O[C@@H]2C=C3CC[C@H]4[C@@H](CC[C@]5(C)[C@@H](c6ccc(=O)oc6)CC[C@]45O)[C@@]3(C)CC2)[C@@H](O)[C@H](O)[C@@H]1O,inactive,inactive,inactive,inactive,inactive,inactive,inactive,inactive,inactive,inactive,inactive,inactive,inactive,inactive,inactive,inactive,inactive,inactive,inactive,
CN[C@@H](C)[C@H]1CC[C@@H](N)[C@@H](O[C@@H]2[C@@H](O)[C@@H](O[C@H]3OC[C@@](C)(O)[C@@H](NC)[C@@H]3O)[C@H](N)C[C@@H]2N)O1 (tested in a mixture with another compound),inactive,inactive,inactive,inactive,inactive,inactive,inactive,inactive,inactive,inactive,inactive,inactive,inactive,inactive,inactive,inactive,inactive,inactive,inactive,
CCCCCCCCCc1ccc(O)cc1,,,,,,,,,,,,,,,,,,,,inactive
C[N+]1([O-])[C@@H]2CC[C@H]1CC(OC(=O)[C@@H](CO)c1ccccc1)C2 (some centres not stated),inactive,inactive,inactive,,inactive,inactive,inactive,inactive,inactive,inactive,inactive,inactive,inactive,inactive,inactive,inactive,inactive,inactive,inactive,
CC(=O)O[C@H]1CC[C@@]2(C)C(=CC[C@@H]3[C@H]2CC[C@]2(C)C(=O)CC[C@H]32)C1,inactive,inactive,inactive,inactive,inactive,inactive,inactive,inactive,inactive,inactive,inactive,inactive,inactive,inactive,inactive,inactive,inactive,inactive,inactive,

Structure (SMILES),Potency [1],Potency (CP191),Potency (CP194),Potency (CP201),Potency (CP203),Potency (CP247),Potency (CP266),Potency (CP291),Potency (CP297),Potency (CP305),Potency (CP329),Potency (DIV30),Potency (Dd2),Potency (GB4),Potency (TAB113),Potency (TAB165),Potency (AS120),Potency (P93_24),Potency (P94_40),Potency [2]
CNC(=O)N(C)c1nnc(C(C)(C)C)s1,,,,,,,,,,,,,,,,,,,,inactive
COc1cc2c(cc1OC)[C@@]13CCN4CC5=CCOC6CC(=O)N2C1[C@H]6[C@@H]5C[C@@H]43 (some centres not stated),inactive,inactive,inactive,inactive,inactive,inactive,inactive,inactive,inactive,inactive,inactive,inactive,inactive,inactive,inactive,inactive,inactive,inactive,inactive,
c1ccc2c(c1)[nH]c1cnccc12,,,,,,,,,,,,,,,,,,,,inactive
CNc1ccc(C(=O)CC(O)CCC(C)C2OC(=O)CC(O)CC(=O)CC(O)CC(O)CC(O)CC(O)CC3(O)CC(O)C(C(=O)OC)C(CC(O[C@@H]4OC(C)C(O)C(N)C4O)/C=C/C=C/C=C/C=C/C=C/C=C/C=C/C2C)O3)cc1 (some centres not stated),,inactive,inactive,inactive,inactive,inactive,inactive,inactive,inactive,inactive,inactive,inactive,inactive,inactive,,inactive,inactive,inactive,inactive,inactive
CN(C)[C@@H]1C(=O)C(C(N)=O)=C(O)[C@]2(O)C(=O)C3=C(O)c4c(O)ccc(Cl)c4[C@](C)(O)[C@H]3C[C@@H]12,inactive,,inactive,inactive,inactive,inactive,inactive,,inactive,inactive,inactive,inactive,,inactive,inactive,inactive,inactive,inactive,inactive,
O=C(O)CNCP(=O)(O)O,,,,,,,,,,,,,,,,,,,,inactive
O=c1ccc2cc(O[C@H]3O[C@@H](CO)[C@@H](O)[C@@H](O)[C@@H]3O)c(O)cc2o1,,inactive,inactive,inactive,inactive,inactive,inactive,inactive,inactive,inactive,inactive,inactive,inactive,inactive,inactive,inactive,inactive,inactive,inactive,
Clc1ccc([C@@H](OCCN2CCCCC2)c2ccccc2)cc1,inactive,,,inactive,,,inactive,inactive,inactive,,inactive,,4.47 µM (active),5.73 µM (active),,,,3.55 µM (active),3.55 µM (active),
COc1cc(N)c(Cl)cc1C(=O)N[C@@H]1CN2CCC1CC2,inactive,inactive,inactive,inactive,inactive,inactive,inactive,inactive,inactive,inactive,inactive,inactive,inactive,inactive,inactive,inactive,inactive,inactive,inactive,
CCS(=O)CCSP(=O)(OC)OC (configuration not stated),,,,,,,,,,,,,,,,,,,,inactive
CNC(C)[C@@H](O)c1ccccc1 (some centres not stated),inactive,inactive,inactive,inactive,inactive,inactive,inactive,inactive,,inactive,inactive,inactive,inactive,inactive,inactive,inactive,inactive,inactive,inactive,
COC1=CC23CCCN2CCc2cc4c(cc2C3C1O)OCO4 (configuration not stated),,,,,,,,,,,,,,,,,,,,inactive
CC(C)Nc1nc(Cl)nc(NC(C)C)n1,,,,,,,,,,,,,,,,,,,,inactive
C[C@]12CCC(=O)C=C1CCc1ccc(O)cc12,,,,,,,,,,,,,,,,,,,,inactive
CCC(C)C1O[C@]2(C=CC1C)CC1CC(C/C=C(\C)[C@H](OC3CC(OC)C(O[C@H]4CC(OC)[C@@H](O)C(C)O4)C(C)O3)[C@@H](C)/C=C/C=C3\COC4C(O)C(C)=C[C@H](C(=O)O1)[C@@]34O)O2 (some centres not stated),inactive,7.94 µM (active),12 µM (active),16.9 µM (active),13.5 µM (active),8.91 µM (active),,10.7 µM (active),13.5 µM (active),12 µM (active),9.53 µM (active),,11.2 µM (active),13.5 µM (active),,12.6 µM (active),10 µM (active),,10 µM (active),inactive
